PubChem BioAssay AID463075 (University of Pittsburgh Molecular Library Screening Center, 2010)
Out of some 220,000 compounds screened, about 150 (0.068%) were called active. The entries come from a sample that favours actives as a whole. Unmarked numbers belong to inactive results.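 Rule for the calls: active = activation, meaning protection from cell death, of at least 50% relative to plate controls; inactive = activation below 50%.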

test: inhibitors of TNF-alpha triggered necroptosis, primary screen, cell-based, Jurkat FADD-/-, single concentration (AID 463075); settings: Jurkat FADD-/- TNF necroptosis rescue, ATP luminescence, 24 h; at 10 µM; active compounds read high; 0 = TNF only, 100 = no-TNF cells;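 note: necroptosis triggered by 40 ng/mL TNF-alpha added together with compound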

SMILES	activation (protection from cell death)
O=C1CC(NNc2ccccc2)C(=O)N1c1cccc(Cl)c1 (stereo unspecified)	-2.98%
COc1ccc(Br)cc1C(=O)Nc1cccc(C)c1C	0.986%
C=C(C)COc1ccc(-c2nc(N)ncc2-c2ccccc2OC)c(O)c1	1.21%
Cn1c(S(=O)(=O)O)nc2ccccc21	1.18%
O=C(CS(=O)(=O)c1ccc(C(F)(F)F)cn1)NNC(=O)c1ccccc1	-0.488%
N#Cc1c(N2CCCCC2)nc(N)c2c(N)nc(SCC(=O)O)cc12	-7.92%
Cc1nc(N2CCOCC2)sc1C(=O)NN	0.605%
O=C(C1=C[C@H](c2coc3ccccc3c2=O)C[C@H](OCc2ccc(CO)cc2)O1)N1CCOCC1	0.365%
C=CCNC(=O)c1cc2nc(C3CC3)cc(C(F)F)n2n1	0.00242%
CCCC(=O)n1nc(NCc2ccc(OC)cc2)nc1NCc1ccc(OC)cc1	2.21%
CCc1cc(CNC(=O)CC2C(=O)NCCN2Cc2ccccc2C(F)(F)F)on1 (stereo unspecified)	1.76%
COc1cc(OC)cc(-c2cc3nc(C4CCN(C(=O)OC(C)(C)C)CC4)cc(=O)n3[nH]2)c1	1.03%
O=C(Cc1cccc2ccccc12)NNC(=O)Nc1ccc(Cl)cc1	7.05%
Cc1nn(C)c(C)c1S(=O)(=O)N1CCC(CO)(Cc2ccc(Cl)cc2)CC1	-0.682%
O=C(NC(=O)N1CCSCC1)c1c(Cl)cccc1Cl	3.73%
CCCN=C1NC(=O)C(CC(=O)NCCc2ccc(OC)c(OC)c2)S1 (stereo unspecified)	1.06%
Cc1cc([N+](=O)[O-])nn1CCCC(=O)Nc1cccnc1Cl	0.812%
O=C(Nc1ccc(F)cc1)c1cc2c(s1)CCCC2	-1.43%
CCc1cccc(CC)c1NC(=O)COc1ccccc1C(=O)c1cc(C#N)c(=O)n(C2CCCCC2)c1	1.06%
FC(F)(F)c1cc(C(F)(F)F)c2ccc(N3CCN(c4ccccc4)CC3)nc2n1	-0.212%
COCCCNC(=O)C1CCC(CNS(=O)(=O)c2ccc(OC)cc2)CC1 (stereo unspecified)	1.04%
CCN(CC(=O)Nc1cccc(S(N)(=O)=O)c1)Cc1nc2ccccc2c(=O)[nH]1	2.32%
C/C(CCc1ccccc1)=N\NC(=O)c1ccc(CN2CCOCC2)cc1	0.488%
Cc1cccc(C(=O)N2CCc3c([nH]c4ccccc34)C2CC(C)C)n1 (stereo unspecified)	1.18%

SMILES	activation (protection from cell death)
COc1ccc(/C=C/C(=O)c2cc(Br)ccc(=O)c2O)cc1	-1.56%
O=C(Cc1ccccc1)N1N=C(c2ccncc2)CC1(O)C(F)(F)F (stereo unspecified)	-1.22%
CCNc1ccc(C(=O)OCC(=O)N2c3ccccc3NC(=O)C2(C)C)cc1[N+](=O)[O-]	1.58%
CC(C)N(C(=O)Cn1cc(SCC(=O)N2CCCC2)c2ccccc21)C(C)C	1.35%
COc1ccc(CCN2C(=O)CC(N3CCC(C(N)=O)CC3)C2=O)cc1OC (stereo unspecified)	1.77%
CN(C(=O)COc1ncnc2c1cnn2-c1ccccc1)C1CCCCC1	-0.83%
CC(C)Cc1ccc(C(C)C(=N)N)cc1 (stereo unspecified)	0.316%
CCOC(=O)c1c(N)sc2c1CCCC2=O	-2.66%
CN(C(=O)CSc1nc(C2CC2)nc2ccccc12)c1nc(-c2ccccc2)cs1	0.753%
Oc1ccccc1C=NC1CCCCC1N=Cc1ccccc1O (stereo unspecified)	0.233%
Cc1csc(Nc2ccc(Cl)cc2)[n+]1-c1ccc(Cl)cc1	52.7% (active)
Cc1nn(CC(=O)Nc2ccc3c(c2)OCO3)c(C)c1[N+](=O)[O-]	0.0311%
O=C(Cc1c(F)cccc1Cl)Nc1ncc([N+](=O)[O-])s1	59.9% (active)
CCCCCCCNc1nc(Cl)nc(NCCO)n1	5.58%
CCN1C(=O)/C(=C2/Sc3ccc(OC)cc3N2C)SC1=Nc1ccc(C)cc1	-1.29%
COC(=O)c1ccc(NC(=O)CSc2nncc3ccc(OC)c(OC)c23)cc1	-0.335%
N#CC1(NC(=O)COc2ccc3oc4ccccc4c3c2)CCCCC1	1.8%
COc1ccc(NC(=S)N2N=CCC2c2ccccc2)cc1 (stereo unspecified)	87.5% (active)
O=C(CC1C(=O)NCCN1Cc1ccc(-c2ccccc2)cc1)NCc1ccncc1 (stereo unspecified)	0.134%
COC(=O)c1ccc(Cc2ccccc2)o1	55.2% (active)
O=c1ccnc(Nc2ccc(Cl)cc2)[nH]1	2.1%
COC(=O)c1ccc(CSc2ccccc2C)o1	6.63%
S=C(Nc1ccc(Br)cc1Cl)NC1CCN(Cc2ccccc2)CC1	1.9%
Clc1ccc(-c2cc(C3CCNCC3)[nH]n2)c(Cl)c1	4.13%

SMILES	activation (protection from cell death)
O=C(COC(=O)Cc1ccc(Br)cc1)Nc1c(F)c(F)c(F)c(F)c1F	-0.784%
CCN(CC)c1ccc(C(=O)c2cnc(/N=C/N(C)C)s2)cc1	2.87%
CC(C)(C)c1ccc(/C=C2\SC(=O)N=C2N)cc1	2.08%
O=C(Nc1ccccc1-c1ccccc1)c1cccs1	-1.99%
COc1cc(C=O)ccc1Oc1nnnn1-c1ccccc1	-3.04%
NC(=O)c1ccc(NC(=O)COC(=O)C(Cc2ccccc2)NC(=O)c2ccccc2)cc1 (stereo unspecified)	0.97%
O=C(Nc1ccn(Cc2ccccc2F)n1)c1ccc(COc2ccc(Cl)cc2Cl)o1	-6.7%
CCn1c2ccccc2c2cc(CC(N)=O)ccc21	-1.12%
COc1ccc(/C(=N\O)c2nccc3cc(OC)c(OC)cc23)cc1OC	0.543%
CN(C)/C=C/C(=O)c1cnc2sccn2c1=O	-0.24%
COc1ccc(OCc2cn3c(C)cc(C)nc3n2)cc1	1.17%
Cc1ccc(C2NC(=S)NC3=C2N2CCC3CC2)cc1 (stereo unspecified)	1.6%
CC(C)CNC(=O)C(=O)NCc1ccccc1	1.96%
CNC(=O)c1c(NC(NC(=O)c2ccco2)C(=O)c2ccc(Cl)cc2)sc2c1CCCC2 (stereo unspecified)	0.421%
COc1cc(OC)cc(C(=O)NC2CCN(C(=O)N3c4ccccc4Sc4ccccc43)CC2)c1	-2.58%
C[C@@H]1C[C@@H]2O[C@H]2/C=C\C=C\C(=O)Cc2c(Cl)c(O)cc(O)c2C(=O)O1	36.6%
CN(C)CCNC(=O)/C(=C/c1cccc([N+](=O)[O-])c1)NC(=O)c1ccccc1	2.51%
CC(C)CCN1C(=O)c2ccc(C(=O)Nc3cccc(S(N)(=O)=O)c3)cc2C1=O	-1.31%
C=CCCN(Cc1ccccc1)S(=O)(=O)c1ccccc1Br	-2.9%
Cc1c(CN2CCCCC2)c(O)n(CCO)c(=O)c1C#N	-0.121%
CCOc1ccc(NC(=O)C2CC(=O)N=C(N)S2)cc1 (stereo unspecified)	0.442%
Cc1nnc(NCCO)c2ccccc12	2%
CCn1c2ccccc2c2cc(NC(=O)C/C(C)=N/NC(=O)c3ccccc3N)ccc21	-9.27%
CCN(CC)CCNC(=O)c1ccc(NC(=O)c2c(F)cccc2Cl)cc1	-0.132%

SMILES	activation (protection from cell death)
O=C(CSc1nnc(-c2ccncc2)o1)NCc1ccc(Cl)cc1	3.12%
CCCC1(C(=O)OC)NC(c2ccco2)C2C(=O)N(C)C(=O)C21 (stereo unspecified)	0.819%
COc1ccc(CC(=O)NCc2nnc(SCC(=O)Nc3ncc(C)s3)n2C)cc1	1.73%
CCC1CO/C(=C(\C(=C(Cl)Cl)N2CCOCC2)[N+](=O)[O-])N1 (stereo unspecified)	0.241%
C/C(=N\N=C(N)N)c1ccc(Cl)cc1	2.76%
Cc1cc(C(=O)COC(=O)C2CC2)c(C)n1-c1ccc(F)cc1	-0.153%
NS(=O)(=O)c1ccc(NC(=S)NC(=O)c2cccc(Br)c2)cc1	-0.737%
CCOC(=O)C1=C(CC)Nc2ccccc2N=C1NC(=O)c1cccc(S(=O)(=O)N2CCCC2)c1	-3.1%
CCOc1cc(CNCCN(C)C)c(Cl)cc1OCC(=O)NCCc1ccccc1	-1.03%
O=C(Nc1ccn(Cc2ccccc2)n1)c1cccc(F)c1	3.16%
COc1ccc(S(=O)(=O)Nc2ccc(F)cc2)c(C)c1C	-1.23%
CCOC(=O)/C(=N\Nc1cc(Cl)ccc1Cl)N1CCN(C)CC1	7.63%
Cc1cccc(N2CCN(C(=O)/C=C/c3ccco3)CC2)c1C	-4.02%
Cc1cc([N+](=O)[O-])nn1Cc1ccc(F)cc1	76.6% (active)
Cc1ccc2nc(SC(C)C(=O)NCc3ccco3)[nH]c2c1 (stereo unspecified)	-0.614%
Cc1cc([N+](=O)[O-])nn1CC(=O)Nc1ccc(Cc2ccncc2)cc1	3.27%
Cc1ccc(O)c(-c2cc(C(=O)NCc3ccccc3)[nH]n2)c1	-18.4%
COc1cccc(CC(=O)N2CCCC(CCC(=O)N3CCN(c4ccccn4)CC3)C2)c1 (stereo unspecified)	2.68%
Oc1ccc(/C=N/Nc2ccc(C(F)(F)F)cn2)cc1O	30.8%
COc1ccc(N(CC(=O)NC2CCCCC2)S(=O)(=O)c2c(C)[nH]c(=O)[nH]c2=O)cc1	-0.527%
CC(=O)Nc1ccn(Cc2c(F)cccc2Cl)n1	88% (active)
Cn1nccc1NC(=O)Nc1ccc(OC(F)(F)F)cc1	2.9%
OCC1(CCc2ccccc2)CCN(Cc2ccc3nsnc3c2)CC1	1.53%
CC(NC(=S)NNS(=O)(=O)c1ccc(C(C)(C)C)cc1)c1ccccc1 (stereo unspecified)	5.41%
